SMILES strings stand for the structures. Calls of active or inactive are those of the source. The rule behind the calls is not given here.

This passage reports Potency results from PubChem BioAssay (NCATS).

Assay [1] in a line: Immunotoxin (HA22) sensitization/mitigation study. Vehicle arm (PBS) (AID 1159510).
Assay [2] is described as follows: Immunotoxin (SS1P) sensitization/mitigation study. Vehicle arm (DMEM) (AID 1159513).
Potency is the fitted concentration of half-maximal effect.

Consider `O=c1cc(CN2CCOCC2)occ1OCCCCCSc1ccnc2cc(C(F)(F)F)ccc12`, for which the Potency is 20.9 µM (active) in assay [1] and 5.9 µM (active) in assay [2].

As for `O=C(C=Cc1cccnc1)NCCCCC1CCN(C(=O)c2ccccc2)CC1`, the Potency entry in assay [1] and in assay [2] was “inactive” throughout.

Take `COC(=O)c1ccc2c(C(=Nc3ccc(N(C)C(=O)CN4CCN(C)CC4)cc3)c3ccccc3)c(O)[nH]c2c1`: the Potency was 0.209 µM (active) in assay [1] and 1.18 µM (active) in assay [2].

For the compound `CN(c1ncccc1CNc1nc(Nc2ccc3c(c2)CC(=O)N3)ncc1C(F)(F)F)S(C)(=O)=O`, the Potency was 1.48 µM (active) in assay [1] and 2.96 µM (active) in assay [2].

Consider `Cc1ccc(-c2ncn(-c3ccc(Nc4nccc(-c5cccc(N6CCOCC6)c5)n4)cc3)n2)cn1`, for which the figures for the Potency in assay [1] and in assay [2] were 0.0264 µM (active) and 0.0235 µM (active), respectively.

As to `CCOC(=O)[C@@H](N)CCC(=O)N[C@@H](CSCc1ccccc1)C(=O)N[C@@H](C(=O)OCC)c1ccccc1`, the Potency in assay [1] was 23.5 µM (active). Also, in assay [2], the Potency result was “inactive”.

As to `CC(=O)N(C)C1(c2ccccc2)CCN(CCC[C@]2(c3ccc(Cl)c(Cl)c3)CCCN(C(=O)c3ccccc3)C2)CC1`, the Potency in assay [1] was 13.2 µM (active); in assay [2], 18.7 µM (active).

In the case of `c1cc(-c2cnn3cc(-c4ccc(OCCN5CCCCC5)cc4)cnc23)ccn1`, the figures for the Potency in assay [1] and in assay [2] were 2.64 µM (active) and 16.6 µM (active), respectively.

In the case of `COc1ccc(-c2oc3cc(OC)ccc3c2C(=O)c2ccc(C#N)cc2)cc1`, the Potency result in assay [1] and in assay [2] was “inactive” in each case.

On to `c1ccc(-c2nn3c(c2-c2ccnc4cc(OCCN5CCOCC5)ccc24)CCC3)nc1`, for which, in assay [1], the Potency was 26.4 µM (active). Besides, the Potency entry in assay [2] was “inactive”.

Regarding `COc1ccc(-c2ccc3c(N4CCOC[C@H]4C)nc(N4CCOC[C@H]4C)nc3n2)cc1CO`, the Potency is 0.469 µM (active) in assay [1] and 0.0105 µM (active) in assay [2].

Regarding `CC(C)[C@H](C(=O)Nc1ccc(C(=O)NO)cc1)c1ccccc1`, the Potency in assay [1] is 0.0418 µM (active); in assay [2], 0.132 µM (active).

Turning to `CC(=O)Nc1ccc([C@H](C)C(=O)Nc2ncc(C(C)C)s2)cc1`, the Potency is 0.296 µM (active) in assay [1] and 0.662 µM (active) in assay [2].

With `CS(=O)(=O)c1ccc(C(=O)Nc2ccc(Cl)c(-c3ccccn3)c2)c(Cl)c1`, the Potency result in assay [1] and in assay [2] was “inactive” throughout.

Take `Cc1n[nH]c(C)c1Cc1sc2c(c1C(=O)N1C[C@H](O)CO1)c(=O)n(C)c(=O)n2CC(C)C`: in assay [1], the Potency was 0.0019 µM (active). In assay [2], the Potency entry was “inactive”.

Regarding `Cc1cc(SCc2sc(-c3ccc(C(F)(F)F)cc3)nc2C)ccc1OCC(=O)O`, the Potency entry in assay [1] and in assay [2] was “inactive” in each case.

`CC(C)(C)c1cc(C(=O)O)c(NC(=O)Nc2ccc3[nH]ncc3c2)s1`: the Potency result in assay [1] and in assay [2] was “inactive” each time.

As for `Cc1ccc(F)c(NC(=O)Nc2ccc(-c3cccc4[nH]nc(N)c34)cc2)c1`, the Potency in assay [1] was 5.26 µM (active); in assay [2], 13.2 µM (active).

As for `CC1(C)OC2=C(C(=O)c3ccccc3C2=O)[C@H](NCc2ccccc2)[C@H]1O`, the Potency in assay [1] is 2.64 µM (active); in assay [2] it was 13.2 µM (active).

In the case of `O=C1C(CCC(O)c2ccc(F)cc2)C(c2ccc(O)cc2)N1c1ccc(F)cc1` (stereo unspecified), the Potency result in assay [1] and in assay [2] was “inactive” throughout.

On to `Nc1ccccc1NC(=O)c1ccc(CNc2nccc(-c3cccnc3)n2)cc1`, for which the Potency in assay [1] was 0.132 µM (active); in assay [2] it was 0.187 µM (active).

Consider `Fc1ccc(Cl)cc1-c1nc(Nc2ccncc2)c2nccnc2n1`, for which the Potency result in assay [1] and in assay [2] was “inactive” in each case.

As to `CC(NC(=O)Cc1cc(F)cc(F)c1)C(=O)NC(C(=O)OC(C)(C)C)c1ccccc1` (stereo unspecified), the Potency entry in assay [1] and in assay [2] was “inactive” in each case.

Take `CCCCCCCc1ccc(CCc2cccc(O)c2C(=O)O)cc1`: the values for the Potency in assay [1] and in assay [2] were 23.5 µM (active) and 18.7 µM (active), respectively.

`CS(=O)(=O)Oc1ccc2c(NC(N)=O)c(C(=O)c3ccc(Cl)cc3Cl)oc2c1`: the Potency entry in assay [1] and in assay [2] was “inactive” throughout.

For `CC(C)C[C@H](NC(=O)CNC(=O)c1cc(Cl)ccc1Cl)B(O)O`, the figures for the Potency in assay [1] and in assay [2] were 0.0187 µM (active) and 0.118 µM (active), respectively.

With `Cc1cccc(C#Cc2ccccc2)n1`, the Potency entry in assay [1] and in assay [2] was “inactive” throughout.

For `Cn1c(=O)n(-c2ccc(C(C)(C)C#N)cc2)c2c3cc(-c4cnc5ccccc5c4)ccc3ncc21`, the values for the Potency in assay [1] and in assay [2] were 3.72 µM (active) and 0.0332 µM (active), respectively.

Turning to `O=C(O)CCc1ccc(NCc2cccc(Oc3ccccc3)c2)cc1`, the Potency result in assay [1] and in assay [2] was “inactive” throughout.

`CCOc1cc(N2CCC(O)CC2)ccc1Nc1ncc2c(n1)N(C)c1ccccc1C(=O)N2C`: the Potency was 13.2 µM (active) in assay [1] and 16.6 µM (active) in assay [2].

As for `O=C(O)[C@@H](c1ccc(OCc2ccc3ccccc3n2)cc1)C1CCCC1`, the Potency entry in assay [1] and in assay [2] was “inactive” throughout.

In the case of `Cc1ccc(S(=O)(=O)Nc2cc(Cl)ccc2C(=O)Nc2nc(-c3ccccc3)cs2)cc1`, the Potency is 5.9 µM (active) in assay [1] and 2.09 µM (active) in assay [2].

With `C[C@@H]1CCN(C(=O)CC#N)C[C@@H]1N(C)c1ncnc2[nH]ccc12`, the Potency result in assay [1] and in assay [2] was “inactive” throughout.
